# Compound activity as filed in PubChem.
# Shown are actives, neighbours in structure and some others; about 3.5% of the full set was active somewhere.
# TEAD-YAP inh: TEAD-YAP interaction inhibition, primary screen, TEAD-YAP interaction inhibitor project, luminescence, HEK-TIYL cells; TEAD-Gal4/YAP UAS-luciferase luminescence; inhibition, % at 9.12 µM; 640,000 tested, 1.4% active; in the data active = inhibition above about 32%;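 also: 0% = median of test compound wells and 100% = reference inhibitor wells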
# MITF inh: MITF inhibitors, primary screen, biochemical, AlphaScreen, human | inhibition, % at 2.6 µM | 650,000 tested, 0.91% active | AID 1259374, 2018 | AlphaScreen MITF homodimerization, bead proximity signal | Microphthalmia-associated transcription factor (Homo sapiens), O75030; in the data active = inhibition above about 50%;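 also: 0% = vehicle wells with protein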
# GPR151 activ: activators of human GPR151, primary screen, cell-based, PathHunter beta-arrestin, luminescence | G-protein coupled receptor 151 (Homo sapiens), Q8TDV0 | PathHunter beta-arrestin GPR151 cells | activation, % at 11.2 µM | 650,000 tested, 1% active | AID 1508602, 2020; in the data active = activation above about 4.9%;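 also: 0% = median of compound wells and 100% = cells with positive control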
# Target sequence (Q8TDV0 whole entry, looked up): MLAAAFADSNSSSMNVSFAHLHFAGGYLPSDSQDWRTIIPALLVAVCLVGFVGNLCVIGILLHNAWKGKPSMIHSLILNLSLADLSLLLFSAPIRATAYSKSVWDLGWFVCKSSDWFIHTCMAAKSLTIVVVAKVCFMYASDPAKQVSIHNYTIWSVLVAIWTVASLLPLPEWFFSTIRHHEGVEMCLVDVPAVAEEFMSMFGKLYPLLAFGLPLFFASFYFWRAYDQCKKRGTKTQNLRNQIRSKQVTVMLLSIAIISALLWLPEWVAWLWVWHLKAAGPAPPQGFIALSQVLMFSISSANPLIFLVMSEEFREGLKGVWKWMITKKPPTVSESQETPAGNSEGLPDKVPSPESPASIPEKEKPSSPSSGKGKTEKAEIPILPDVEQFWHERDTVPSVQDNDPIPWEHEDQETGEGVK
# FBW7 activator: FBW7 E3 ligase activators, primary screen, biochemical, AlphaScreen, human; F-box/WD repeat-containing protein 7 (Homo sapiens), Q969H0; 650,000 tested, 0.13% active; AlphaScreen FBW7–phospho-cyclin E peptide binding, activator screen; AID 1259310, 2017; normalized activity (activation), % at 26.1 µM; in the data active = normalized activity above about 1.9%;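 also: purified mutant Fbw7 with reduced substrate affinity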
# MITF confirm: MITF inhibitors, retest of hits, confirmation, biochemical, AlphaScreen, triplicate; 4,700 tested, 16% active; inhibition, % at 2.6 µM; shares compounds with MITF inh; AlphaScreen MITF homodimerization, biotin/His-MITF beads;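 active = inhibition above a cutoff derived from the DMSO control wells, cut at about 28% in these data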;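 also: 0% = MITF dimer wells with DMSO only; inhibitors lower the bead chemiluminescence by keeping MITF from dimerizing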
# AlphaScreen DR: AlphaScreen optical interference compounds, dose response, counter-screen, biochemical, HTS; shares compounds with MITF inh; AlphaScreen optical interference counterscreen, cell-free; IC50, µM; 480 tested, 6% active; call rule not given here
# AS interf ctr: AlphaScreen optical interference compounds, counter-screen for MITF inhibitor project, biochemical, triplicate; LysRS AlphaScreen counterscreen, signal interference; 4,700 tested, 7.6% active; inhibition, % at 2.6 µM; shares compounds with MITF inh; AID 1259376, 2018;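 active = inhibition above a cutoff derived from the DMSO control wells, cut at about 30% in these data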
# GPR151 conf act: GPR151 activators, triplicate retest, confirmation, cell-based, PathHunter beta-arrestin, luminescence; shares compounds with GPR151 activ; GPR151 PathHunter beta-arrestin cells, 90 min; % of EA-reagent control over plate median; activation, % at 11.2 µM; 6,700 tested, under 10 active; AID 1508609, 2020;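 active = mean percent activation across replicates above the confirmation screen cutoff of 4.91%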
# GPR119 counter: GPR119 activators in beta-arrestin cells, counter-screen for GPR151 activator project, cell-based, PathHunter beta-arrestin, luminescence, triplicate | shares compounds with GPR151 activ | 90 min; 0 = compound-well median, 100 = enzyme-acceptor control | activation, % at 11.2 µM | 6,700 tested, 0.3% active;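 active = mean percent activation in the counterscreen above 29.09%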;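 also: counterscreen on off-target GPR119 to flag nonselective hits from the GPR151 activator screen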
# The depositor's hits bear a star; nt = no result given.
SMILES,TEAD-YAP inh,MITF inh,GPR151 activ,FBW7 activator,MITF confirm,AS interf ctr,others
COC(=O)N(C)c1nc2ccccc2s1,-20,72*,5.1*,0,-2,-7,GPR151 conf act=0;GPR119 counter=-10
CC(C)(C)OC(=O)NCCCC1=CC2=CC(=O)C(C)(OC(=O)CCc3ccccc3)C(=O)C2=CO1 (stereo not given),nt,-2,2,0,nt,nt,
CCOc1ccccc1N1CCN(CC(O)COCc2ccccc2OC)CC1 (stereo not given),0,74*,1,0,-6,-1,
COC(=O)C(CC(C)C)NC(=O)c1ccccc1Cl (stereo not given),-6,9,0,0,nt,nt,
Cn1cc(-c2nc(Nc3ccc(-n4cnc(N5CCOCC5)n4)cc3)ncc2Br)cn1,4,57*,0,0,67*,3,AlphaScreen DR=>6.5
COc1ccc(O)c(CN2CCCCC2)c1,-9,-4,0,0,nt,nt,
CC(=O)CCc1ccc(OCCCN2CCN(Cc3ccccc3)CC2)cc1,1,59*,0,0,9,6,
COc1ccc(C(=O)OC(COc2cccc3ccccc23)CN(C)C2=NS(=O)(=O)c3ccccc32)cc1 (stereo not given),-1,1,0,0,nt,nt,
COc1ccc(/C=C(\NC(=O)c2ccco2)C(=O)NC(C)C(=O)O)cc1 (stereo not given),1,8,-1,0,nt,nt,
N#CCCN1CCN(S(=O)(=O)c2ccccc2Br)CC1,4,78*,1,0,-7,6,
O=[N+]([O-])c1ccccc1S(=O)(=O)N1CCN(Cc2cccc(F)c2)CC1,0,56*,0,0,8,14,
O=C(CNC(=O)c1ccc(Cl)cc1Cl)NNC(=O)c1ccccc1F,-3,-10,-1,0,nt,nt,
O=C(c1ccncc1)N1CCN(Cc2ccc(Br)cc2)CC1,2,77*,10*,0,6,22,GPR151 conf act=1;GPR119 counter=16
Cc1ccc(-c2csc3c(=O)n(CC(=O)Nc4cccc(Cl)c4)cnc23)cc1,3,-9,0,0,nt,nt,
CCN1CCN(CCCOc2ccc3c(c2)CCC3)CC1,6,61*,0,0,4,5,
CCC(C(=O)Nc1ccc(C)c(C)c1)n1nnc(C(=O)OC)c1C(=O)OC (stereo not given),2,-2,-1,0,nt,nt,
Cc1n[nH]c(=O)nc1N/N=C/c1ccccc1Cl,-3,-1,-7,0,nt,nt,
CC1CN(CCCOc2cc(Cl)ccc2Cl)CC(C)O1 (stereo not given),2,67*,8.0*,0,2,15,GPR151 conf act=0;GPR119 counter=-9
O=C1N[C@@H](COCc2ccccc2)C(=O)N2CCN(C(=O)NCc3ccccc3)C[C@H]12,6,75*,7.7*,0,72*,-3,AlphaScreen DR=>6.5;GPR151 conf act=0;GPR119 counter=11
COc1ccc(CN2CCN(Cc3ccc(Cl)cc3)CC2)cc1OC,14,74*,1,0,13,0,
CCCOC(=O)C1=C(C)NC(=O)NC1c1ccccc1F (stereo not given),-14,-9,3,0,nt,nt,
Cc1cc(C)nc(/N=C(\N)Nc2ccc([N+](=O)[O-])cc2C)n1,-1,0,2,0,nt,nt,
COc1cccc(OC)c1C(=O)N1CCN(Cc2ccc(Br)cc2)CC1,5,64*,0,1,4,-2,
